Test results reported in PubChem BioAssay AID504332 (National Center for Advancing Translational Sciences (NCATS), 2011).
Hit rate of the full screen: of about 350,000 compounds, about 31,000 (8.9%) were called active. Roughly 15% stayed inconclusive and do not appear here. Calls follow the shape of the dose curve; as a rule, active = well fitted inhibition curve with a large enough effect; inconclusive = small, poorly fitted or top-dose-only effect; inactive = no such curve, though single readings can be large or run the other way. The entries come from a sample that favours actives as a whole. Entries that show only a call come without a potency.

These compounds were tested against Histone-lysine N-methyltransferase EHMT2 (Homo sapiens) (UniProt Q96KQ7) (assay: qHTS Assay for Inhibitors of Histone Lysine Methyltransferase G9a). Details: G9a H3K9 monomethylation, AlphaScreen, 2 h; series mostly up to 59 µM.
Chain of Histone-lysine N-methyltransferase EHMT2 (Homo sapiens) (Q96KQ7 913-1193 limits assumed): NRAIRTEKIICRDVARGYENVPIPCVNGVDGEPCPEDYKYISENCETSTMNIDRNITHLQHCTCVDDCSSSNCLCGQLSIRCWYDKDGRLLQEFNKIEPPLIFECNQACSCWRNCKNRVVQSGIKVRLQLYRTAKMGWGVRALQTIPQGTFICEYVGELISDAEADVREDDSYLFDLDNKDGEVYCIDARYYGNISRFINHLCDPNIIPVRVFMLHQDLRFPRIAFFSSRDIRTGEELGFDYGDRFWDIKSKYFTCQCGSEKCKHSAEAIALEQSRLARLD
Summary of the method: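 Methyltransferase reactions run at room temperature for 2 h (20 nM enzyme, 500 nM biotin-H3K9 peptide, 20 uM SAM) after a 15 min compound preincubation; product detected by AlphaScreen beads and anti-H3K9me1 antibody.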
Also: nearly all actives have a fitted effect of over 75% in size.
Potency is read from the fitted curve at half-maximal effect.

**Q.** With `Cc1ccc2nc(SCC(=O)N3CCN(c4ccccc4)CC3)nc(=O)n2c1` as the compound, how does the activity, negative = inhibition read?
**A.** The activity, negative = inhibition was -0.43% [at 0.501 µM] (inactive).

**Q.** With `O=C(CCN1CCN(C/C=C/c2ccccc2)CC1)Nc1cccc(F)c1` as the compound, how does the Potency read?
**A.** Its Potency is “inactive”.

**Q.** Which activity, negative = inhibition does the source give for `O=C(CSc1ncnc2sccc12)N1CCN(C(=O)c2cccs2)CC1` here?
**A.** Its activity, negative = inhibition is 14% [at 12.7 µM] (inactive).

**Q.** `Cc1cccc(NC(=O)CSc2nnc(CNC(=O)c3cccc(C)c3)n2-c2ccccc2)c1` was tested. Which Potency did it give?
**A.** Its Potency is “inactive”.

**Q.** How did the Potency turn out when `O=C(CSc1nnc(-c2ccco2)n1-c1ccccc1)NCCc1ccccc1` was run?
**A.** Its Potency is “inactive”.

**Q.** `COc1ccc(C(=O)Nc2ccc(CN3CCOCC3)cc2)cc1` was tested. Which activity, negative = inhibition did it give?
**A.** Its activity, negative = inhibition is 39.7% [at 12.7 µM] (inactive).

**Q.** Which Potency does the source give for `O=C(C[n+]1cc(-c2ccc(Cl)c(Cl)c2)n2c1CCC2)c1cccs1` here?
**A.** The Potency was “inactive”.

**Q.** `O=C(CCCCCn1c(=O)[nH]c2ccccc2c1=O)NCCc1c[nH]c2ccccc12` was tested. Which activity, negative = inhibition did it give?
**A.** Its activity, negative = inhibition is -11.9% [at 0.0925 µM] (inactive).

**Q.** For `Nn1c(SCC(=O)NC2CCCC2)nnc1-c1ccccc1F`, which Potency is on record?
**A.** Its Potency is 50.1 µM (active).

**Q.** For `O=C(NCc1ccc(Cl)cc1)C(=O)NCC1CCCN1S(=O)(=O)c1cccs1` (stereo not given), which activity, negative = inhibition is on record?
**A.** The activity, negative = inhibition was 1.44% [at 102 µM] (inactive).

**Q.** How did the Potency turn out when `C=CCn1c(CCc2ccc(OC(C)C)cc2)n[nH]c1=S` was run?
**A.** The Potency was “inactive”.

**Q.** With `c1ccc(-c2noc(-c3cccs3)n2)nc1` as the compound, how does the Potency read?
**A.** Its Potency is “inactive”.

**Q.** For `CCOC(=O)c1sc(NC(=O)CSc2n[nH]c(CC)n2)nc1C`, which activity, negative = inhibition is on record?
**A.** Its activity, negative = inhibition is 3.78% [at 102 µM] (inactive).

**Q.** With `COc1ccccc1C(=O)Nc1ccc(OCC(=O)N2CCCCC2)cc1` as the compound, how does the activity, negative = inhibition read?
**A.** The activity, negative = inhibition was 11.7% [at 2.33 µM] (inactive).

**Q.** For `NC(=O)CC[C@@H]1NC(=O)[C@H](CO)NC(=O)c2cc([N+](=O)[O-])cc(I)c2NCC[C@@H](C(N)=O)NC1=O`, which Potency is on record?
**A.** Its Potency is 10 µM (active).

**Q.** With `COc1ccc(-n2nnc(-c3nsc(NC(=O)c4ccc(C)c(C)c4)n3)c2C)cc1Cl` as the compound, how does the Potency read?
**A.** Its Potency is “inactive”.

**Q.** `COC(=O)c1ccccc1NC(=O)C(Cc1ccccc1)N1Cc2ccccc2C1=O` (stereo not given) was tested. Which Potency did it give?
**A.** The Potency was “inactive”.

**Q.** With `COC(=O)c1ccc(C)c(NC(=O)C2CC(=O)N(C3CCCC(C)C3C)C2)c1` (stereo not given) as the compound, how does the Potency read?
**A.** The Potency was “inactive”.

**Q.** For `Cc1ccc(S(=O)(=O)N2CCN(C(=O)CSc3cc(C)ccc3C)CC2)c(C)c1`, which Potency is on record?
**A.** The Potency was “inactive”.

**Q.** `COc1ccccc1CC(=O)Nc1ccc([N+](=O)[O-])cc1OC` was tested. Which Potency did it give?
**A.** Its Potency is “inactive”.

**Q.** `COc1cc(OC)cc(-c2nnc(N(C)C(=O)c3ccncc3)s2)c1` was tested. Which activity, negative = inhibition did it give?
**A.** The activity, negative = inhibition was -3.36% [at 102 µM] (inactive).

**Q.** Which Potency does the source give for `Cc1nnc(NC(=O)CSc2nccn2-c2cccc(C)c2C)s1` here?
**A.** Its Potency is 50.1 µM (active).

**Q.** `Cc1c(C=O)c2ccccc2n1CCOc1ccccc1` was tested. Which Potency did it give?
**A.** The Potency was “inactive”.

**Q.** `Cc1n[nH]c(=O)nc1N/N=C/c1cccs1` was tested. Which Potency did it give?
**A.** Its Potency is “inactive”.

**Q.** `Cc1cc(NC(=O)COc2ccccc2C#N)no1` was tested. Which Potency did it give?
**A.** The Potency was “inactive”.

**Q.** How did the Potency turn out when `Cc1ccccc1-c1ccc(C(=O)O)s1` was run?
**A.** Its Potency is “inactive”.

**Q.** `CSc1nnc(-c2ccncc2)n1CCCN1CCCC1=O` was tested. Which Potency did it give?
**A.** The Potency was 50.1 µM (active).

**Q.** `CNc1ccc(NC(C)=O)cc1[N+](=O)[O-]` was tested. Which Potency did it give?
**A.** The Potency was “inactive”.

**Q.** `CC(C)Oc1ccc(Cc2n[nH]c(=S)n2Cc2ccccc2)cc1Cl` was tested. Which Potency did it give?
**A.** Its Potency is 8.91 µM (active).

**Q.** For `COc1ccc(-c2cc(-c3nc(-c4cc(OC)c(OC)c(OC)c4)no3)[nH]n2)c(OC)c1`, which Potency is on record?
**A.** The Potency was “inactive”.

**Q.** How did the Potency turn out when `CCOC(=O)c1ccc(NC(=O)C2CC(=O)NC(=Nc3ccc(C)c(C)c3)S2)cc1` (stereo not given) was run?
**A.** The Potency was “inactive”.

**Q.** With `NNc1nnc(NN)c2ccccc12` as the compound, how does the Potency read?
**A.** Its Potency is 25.1 µM (active).

**Q.** For `CN(C)S(=O)(=O)c1cccc(NC(=S)N/N=C/C(=O)c2ccccc2)c1`, which Potency is on record?
**A.** The Potency was “inactive”.

**Q.** For `COc1ccc(/C=C/C(=O)c2cc(Br)ccc(=O)c2O)cc1`, which Potency is on record?
**A.** The Potency was 10 µM (active).

**Q.** With `O=S(=O)(c1ccccc1)N1CN(Cc2ccc(F)cc2)c2nc3ccccc3nc21` as the compound, how does the Potency read?
**A.** The Potency was “inactive”.

**Q.** How did the Potency turn out when `Cc1ccc(C)c2[nH]c(=O)c(CCNC(=O)c3cccs3)cc12` was run?
**A.** The Potency was “inactive”.

**Q.** With `Cc1ccc(Cn2c(C)c3cnn(CC(=O)NCc4ccccc4)c(=O)c3c2C)cc1` as the compound, how does the Potency read?
**A.** Its Potency is “inactive”.

**Q.** With `CCCCSc1nc2ccccc2[nH]1` as the compound, how does the Potency read?
**A.** Its Potency is “inactive”.

**Q.** How did the Potency turn out when `NS(=O)(=O)c1ccc(Nc2nc(-c3ccccc3)cs2)cc1` was run?
**A.** The Potency was 44.7 µM (active).

**Q.** Which Potency does the source give for `COc1ccc(Cc2nc3ccc(C(=O)NCc4ccccc4C)cc3o2)cc1` here?
**A.** Its Potency is “inactive”.

**Q.** For `Cc1cc(NCc2ccco2)n2c(nc3ccccc32)c1C#N`, which Potency is on record?
**A.** The Potency was “inactive”.

**Q.** How did the activity, negative = inhibition turn out when `COc1ccc(C)cc1S(=O)(=O)Nc1cc2c3c(c1)CCC(=O)N3CCC2` was run?
**A.** The activity, negative = inhibition was 5.66% [at 102 µM] (inactive).

**Q.** How did the Potency turn out when `COc1ccc(Cc2nnc(NC(=O)Cc3cccs3)s2)cc1` was run?
**A.** The Potency was 39.8 µM (active).

**Q.** How did the Potency turn out when `CC(OC(=O)CCC(=O)c1ccccc1)C(=O)Nc1ccc(F)cc1` (stereo not given) was run?
**A.** Its Potency is “inactive”.

**Q.** `S=c1[nH]nc(COc2ccccc2)n1-c1ccccc1` was tested. Which Potency did it give?
**A.** Its Potency is 2.51 µM (active).

**Q.** Which Potency does the source give for `CC(=O)c1ccc(NC(=O)C2CCCN2S(=O)(=O)c2cccs2)cc1` (stereo not given) here?
**A.** The Potency was “inactive”.

**Q.** Which Potency does the source give for `CC(C)c1nc(N2CCOCC2)c(C#N)c2c1COC(C)(C)C2` here?
**A.** The Potency was “inactive”.

**Q.** Which Potency does the source give for `Cc1ccc(S(=O)(=O)NCC(=O)Nc2ccc3c(c2)OCCO3)cc1` here?
**A.** The Potency was “inactive”.

**Q.** With `CC(/C=C/c1ccco1)=N/NC(=O)C1COc2ccccc2O1` (stereo not given) as the compound, how does the Potency read?
**A.** The Potency was 56.2 µM (active).

**Q.** With `COC(=O)c1ccc(NC(=O)CCc2c(C)nn(-c3ccc(N4CCCC4)nn3)c2C)cc1` as the compound, how does the Potency read?
**A.** Its Potency is “inactive”.

**Q.** For `COc1ccc(CNC(=O)c2cc3c(-c4ccccc4F)nn(C)c3s2)c(OC)c1`, which Potency is on record?
**A.** The Potency was “inactive”.

**Q.** How did the Potency turn out when `CCSc1nc2sc3c(c2c(=O)[nH]1)CC(C)(C)OC3` was run?
**A.** The Potency was “inactive”.

**Q.** With `C=CCSc1nc2c(c(=O)[nH]c(=O)n2C)n1Cc1ccccc1` as the compound, how does the activity, negative = inhibition read?
**A.** The activity, negative = inhibition was 30.7% [at 102 µM] (inactive).

**Q.** How did the activity, negative = inhibition turn out when `CCOC(=O)c1cc(C(=O)Nc2ccc(S(=O)(=O)Nc3ccc(OC)cc3)cc2)nn1C` was run?
**A.** The activity, negative = inhibition was 2.94% [at 102 µM] (inactive).

**Q.** With `Cn1c(=O)n(Cc2c(F)cccc2Cl)c(=O)c2c1nc1n2CCN1c1ccc(F)cc1` as the compound, how does the Potency read?
**A.** The Potency was “inactive”.

**Q.** For `Cc1cccc(OCC(O)Cn2c(N3CCCCC3)nc3c2c(=O)[nH]c(=O)n3C)c1` (stereo not given), which Potency is on record?
**A.** Its Potency is “inactive”.

**Q.** With `N#Cc1c(-c2ccccc2)cc(-c2ccccc2)nc1SCC(=O)O` as the compound, how does the Potency read?
**A.** Its Potency is 11.2 µM (active).

**Q.** Which Potency does the source give for `CCOC(=O)CSC1=Nc2ccccc2C2=NC(CCC(=O)NCc3ccc(F)cc3)C(=O)N12` (stereo not given) here?
**A.** The Potency was “inactive”.

**Q.** `Cc1ccc(OCC(=O)NCCCNC(=O)c2ccco2)cc1C` was tested. Which activity, negative = inhibition did it give?
**A.** Its activity, negative = inhibition is 21% [at 102 µM] (inactive).

**Q.** For `COc1ccc(CCNC(=O)CCNS(=O)(=O)c2cc(Br)cnc2N)cc1OC`, which Potency is on record?
**A.** The Potency was “inactive”.

**Q.** For `COc1ccc(NC(=O)CN(C)C(=O)CC2CCCCC2)cc1`, which Potency is on record?
**A.** Its Potency is “inactive”.

**Q.** For `COc1ccc(CCc2nc(-c3cccs3)no2)cc1`, which Potency is on record?
**A.** Its Potency is “inactive”.

**Q.** Which Potency does the source give for `O=C(Nc1nc2c(F)cc(F)cc2s1)C1COc2ccccc2O1` (stereo not given) here?
**A.** The Potency was “inactive”.

**Q.** Which Potency does the source give for `Cc1ccc(-c2cc(C(=O)NC3CCN(Cc4ccccc4)CC3)c3ccccc3n2)cc1` here?
**A.** Its Potency is “inactive”.

**Q.** For `Oc1ccccc1N1CCN(C(=S)NCc2ccccc2)CC1`, which Potency is on record?
**A.** Its Potency is 31.6 µM (active).
